Measured values reported in PubChem BioAssay (Tox21).
Inconclusive results are not listed. Active and inactive are the calls of the source. Unless noted, calls follow the shape of the dose curve; as a rule, active = well fitted curve in the direction sought with a large enough effect in the repeat runs; inconclusive = weak or mixed curves; inactive = no such curve, though single readings can be large; an effect the other way counts as inactive or inconclusive.

Tests used:
[1] = qHTS assay to identify small molecule agonists of the vitamin D receptor (VDR) signaling pathway - cell viability counter screen (AID 743224); also: series mostly up to about 63 µM; nearly all actives have a fitted effect of over 50% in size
Summary of the method: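 Here cell health was gauged by luminescent ATP detection (CellTiter-Glo, 30 min RT) in VDR-bla cells that had been incubated with test compounds for 16 h at 37C and 5% CO2.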

[2] = qHTS assay to identify small molecule antagonists of the vitamin D receptor (VDR) signaling pathway - cell viability counter screen (AID 743225); also: nearly all actives have a fitted effect of over 50% in size
Summary of the method: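 Read-out: CellTiter-Glo luminescence measured 30 min after reagent addition at room temperature. Cells were VDR-bla HEK 293T exposed 16 h at 37C, 5% CO2, to compound with 3 nM final calcitriol agonist.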

[3] = qHTS assay to identify small molecule agonists of the NFkB signaling pathway (AID 1159509; active = well fitted curve in the direction sought with a large enough effect in the signal ratio in the repeat runs, not every such curve was filed as active; the % refers to the signal ratio; also: series mostly up to about 61 µM)
Summary of the method: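 NFkB-bla ME-180 cells carry a beta-lactamase reporter under an NF-kB response element. They were plated overnight, then exposed to compounds for 5 h at 37 C. Read-out is LiveBLAzer FRET after 1.5 hr at room temperature (405 nm excitation; 460/530 nm emission).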

[4] = qHTS assay to identify small molecule agonists of the NFkB signaling pathway - cell viability counter screen (AID 1159515; calls by dose curve; also: series mostly up to about 61 µM; nearly all actives have a fitted effect of over 55% in size)
Summary of the method: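 5 hr compound treatment of NFkB-bla ME-180 cells (2,000/well, seeded overnight beforehand), followed by reporter substrate for 1.5 hr. CellTiter-Glo added afterward; luminescence after 30 min RT.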

[5] = qHTS assay to identify small molecule agonists of the endoplasmic reticulum stress response signaling pathway (AID 1159516; active = well fitted activation curve with a large enough effect in the signal ratio in the repeat runs, not every such curve was filed as active; the % refers to the signal ratio)
Summary of the method: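 Reporter HeLa cells (ESRE-beta-lactamase) underwent 5 hr compound incubation at 37 C and 5% CO2 in quantitative HTS format. Detection followed 2 hr of FRET substrate loading at room temperature.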

[6] = qHTS assay to identify small molecule antagonists of the retinoid-related orphan receptor gamma (ROR-gamma) signaling pathway - cell viability counter screen (AID 1159520); also: nearly all actives have a fitted effect of over 50% in size
Summary of the method: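 Tet-on ROR gamma CHO cells were given compounds for 2 hr, then doxycycline hyclate at 1 uM final, and incubated 16 hr at 37 C. Viability was measured as ATP content by CellTiter-Glo luminescence.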

[7] = molecular target: Nuclear receptor ROR-gamma (Homo sapiens) (UniProt P51449); assay: qHTS assay to identify small molecule antagonists of the retinoid-related orphan receptor gamma (ROR-gamma) signaling pathway (AID 1159521;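 also: CHO cells with doxycycline inducible ROR-gamma driving an RORE luciferase reporter; top concentration of the series differs between compounds; nearly all actives have a fitted effect of over 50% in size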)
Summary of the method: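 CHO Tet-on RORγ, RORE-luc reporter. Cpd 2 h pre-incubation, then dox hyclate 1 uM final, 16 h, 37 C/5% CO2. ONE-Glo luminescence; decrease = antagonist.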

[8] = qHTS assay to identify small molecule agonists of the AP-1 signaling pathway - cell viability counter screen (AID 1159525; calls by dose curve; also: nearly all actives have a fitted effect of over 55% in size)
Summary of the method: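 AP-1-bla ME-180 cells in Opti-MEM with 0.5% dialyzed FBS, compound exposure 5 h at 37 C in 15-point titration. Viability read in the same wells as ATP content by CellTiter-Glo luminescence, normalised to tetra-n-octylammonium bromide and DMSO controls.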

[9] = qHTS assay to identify small molecule agonists of the AP-1 signaling pathway (AID 1159526; calls by dose curve)
[10] = molecular target: Retinoic acid receptor RXR-alpha (Homo sapiens) (UniProt P19793); assay: qHTS assay to identify small molecule agonists of the RXR signaling pathway (AID 1159527; calls by dose curve; also: nearly all actives have a fitted effect of over 35% in size)
Retinoic acid receptor RXR-alpha (Homo sapiens), sequence (P19793 whole entry, looked up): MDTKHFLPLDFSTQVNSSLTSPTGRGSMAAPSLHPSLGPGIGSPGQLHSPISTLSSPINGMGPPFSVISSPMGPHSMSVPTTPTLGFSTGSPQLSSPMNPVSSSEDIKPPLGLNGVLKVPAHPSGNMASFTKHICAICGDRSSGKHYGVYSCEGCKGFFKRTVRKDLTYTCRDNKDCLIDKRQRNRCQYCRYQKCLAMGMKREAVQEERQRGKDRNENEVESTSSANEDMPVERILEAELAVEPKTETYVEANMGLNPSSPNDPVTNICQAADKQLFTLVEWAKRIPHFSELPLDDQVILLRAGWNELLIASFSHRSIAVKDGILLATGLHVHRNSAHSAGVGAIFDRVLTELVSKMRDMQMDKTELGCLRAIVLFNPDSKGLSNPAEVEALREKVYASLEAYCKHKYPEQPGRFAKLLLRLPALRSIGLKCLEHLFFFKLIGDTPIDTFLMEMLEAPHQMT
Summary of the method: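 Read-out: beta-lactamase FRET ratio (405 nm excitation, 460 and 530 nm emission) after 2 hr substrate loading at room temperature. Cells were RXR-alpha-UAS-bla HEK 293T treated with compounds for 16 hr in 2% charcoal-stripped FBS medium.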

[11] = qHTS assay to identify small molecule antagonists of the retinoic acid receptor (RAR) signaling pathway (AID 1159552; also: nearly all actives have a fitted effect of over 50% in size)
Summary of the method: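 Cells of the C3RL4 line were seeded, incubated overnight, then dosed with compounds in DMSO followed immediately by retinol (1 uM final). Six hours later luciferase detection reagent went in; signal was measured after 30 min at RT.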

[12] = qHTS assay to identify small molecule agonists of the retinoic acid receptor (RAR) signaling pathway (AID 1159553)
Summary of the method: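 Activation of retinol signaling was monitored via a RARE luciferase reporter in C3RL4 cells. After 6 hr compound treatment at 37 C, detection reagent was added for 30 min at room temperature before luminescence reading.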

[13] = qHTS assay to identify small molecule agonists of the RXR signaling pathway - cell viability counter screen (AID 1159529)
Summary of the method: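 HEK 293T RXRa-bla cells, 2% CS-FBS; 5 h settle; cpd 16 h 37 C, 5% CO2; CellTiter-Glo 30 min RT, luminescence. Tetraoctyl ammonium bromide as positive control.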

[14] = qHTS assay to identify small molecule antagonists of the retinoid acid receptor (RAR) signaling pathway - cell viability counter screen (AID 1159551); also: nearly all actives have a fitted effect of over 35% in size
Summary of the method: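 Seed C3RL4 cells; next day add compound, then retinol to 1 uM final; incubate 6 h at 37 C; add CellTiter-Glo; read luminescence after 30 min at RT.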

[15] = qHTS assay to identify small molecule antagonists of the estrogen related receptor (ERR) signaling pathway - cell viability counter screen (AID 1224818);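 also: series mostly up to about 46 µM; viability measured after 17.5 h of compound exposure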
Summary of the method: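 In the same ERR cell assay, compound-treated wells (17.5 h, 37 C) were multiplexed with a fluorogenic viability reagent, CellTiter-Fluor, read after 30 min to flag cytotoxic substances.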

[16] = qHTS assay to identify small molecule agonists of the estrogen related receptor (ERR) signaling pathway (AID 1224820)
Summary of the method: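 ERR reporter cell line (from NTP), 2,000 cells/well, incubated 6 h before compound addition, then 18 h at 37 C. Luminescence measured 30 min after One-Glo reagent at room temperature.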

[17] = qHTS assay to identify small molecule antagonists of the estrogen related receptor signaling pathway with the pleiotropic PPARgamma coactivator (PGC) cell viability counter screen (AID 1224822; also: series mostly up to about 46 µM)
Summary of the method: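 Compounds in DMSO, with positive and negative controls, were applied to PGC/ERR cells (2,000/well) and left 17.5 h at 37 C before CellTiter-Fluor detection.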

[18] = qHTS assay to identify small molecule agonists of the endoplasmic reticulum stress response signaling pathway - cell viability counter screen (AID 1159517; calls by dose curve)
Summary of the method: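 ESRE-bla HeLa cells, 1,500 per well, seeded overnight then treated with compounds for 5 hr at 37 C. After the beta-lactamase read, viability in the same wells is measured by CellTiter-Glo luminescence after 30 min at room temperature.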

Measured: Potency

Oc1cc(O)c2c(c1)O[C@H](c1ccc(O)c(O)c1)[C@H](O)C2
not listed: [13] | [14] | [15] | [16] | [17] | [18]
inactive: all other assays above

CCO[Si](C)(OCC)OCC
not listed: [10] | [15] | [16] | [17] | [18]
inactive: all other assays above

CN(C)C(=O)C(CCN1CCC(O)(c2ccc(Cl)cc2)CC1)(c1ccccc1)c1ccccc1
not listed: [1] | [6] | [10] | [18]
inactive: all other assays above

OC/C=C/c1ccccc1
inactive: [1] | [3] | [4] | [5] | [6] | [8] | [9] | [10] | [13]

c1ccc2cnncc2c1
inactive: [1] | [3] | [4] | [5] | [7] | [8] | [9] | [10] | [13]

CC(C)=CC(=O)O
not listed: [11] | [12] | [13] | [15] | [16] | [17] | [18]
inactive: all other assays above

CC(C)=CCC/C(C)=C/C(=O)O
not listed: [6] | [11] | [12] | [15] | [16] | [17]
inactive: all other assays above

COC(=O)[C@H]1[C@H]2C[C@@H]3c4[nH]c5cc(OC)ccc5c4CCN3C[C@H]2C[C@@H](OC(=O)COc2ccc(OC)cc2)[C@@H]1OC
not listed: [6] | [10] | [13] | [15] | [16] | [17]
inactive: all other assays above

O=C(O)C1CCC1
not listed: [6] | [11] | [12] | [15] | [16] | [17]
inactive: all other assays above

CCOC(=O)Cn1c(=O)sc2cccc(Cl)c21
not listed: [2] | [7] | [10] | [15] | [16] | [17] | [18]
inactive: all other assays above

CC1(C)SC(C)(C)SC(C)(C)S1
inactive: [1] | [3] | [4] | [5] | [7] | [8] | [9] | [10] | [13] | [14]
